# Six1-Eya2 blk – Six1/Eya2 interaction inhibition | Q15475+O00167 | AlphaScreen GST-Six1/His-Eya2 binding, biochemical; active compounds read low | activity change, % (test concentration not listed) | 0.56% of 360,000 active | AID 651725; in the data active = activity change below about -65%; inconclusive = mostly about -30% to -63%; also: % is scaled to controls: 0 for no effect and ±100 for the full control effect
#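 AlphaScreen with GST-Six1 and His-Eya2 (5X mix: 250 nM and 500 nM), glutathione donor and nickel acceptor beads; buffer 50 mM Tris pH 8.0, 300 mM NaCl, 1 mM TCEP; 1 h at 37 C in the dark.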
# CtBP-E1A inh – blocks the CtBP interaction with E1A | AlphaScreen GST-E1A/His-CtBP binding, 1536-well; active compounds read low | activity change, % (concentration not given with the values) | 0.49% of 340,000 active | AID 651724; in the data active = activity change below about -65%; inconclusive = mostly about -30% to -63%; also: % is scaled to controls: 0 for no effect and ±100 for the full control effect
#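 GST-E1A and His-tagged CtBP (125 nM each as 5X stock) were preincubated with pin-transferred compound for 2 h at 37 °C in the dark, then glutathione donor and nickel acceptor beads were added for 1 h before AlphaScreen reading.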
# BAZ2B inh – BAZ2B (human) inhibition. Q9UIF8. AlphaScreen BAZ2B-H3K14Ac peptide displacement. Potency, µM (titrated, usually from 114 µM), for the others: at the highest dose activity change, negative = inhibition, most hits filed as inhibitors. 4.4% of 360,000 active. AID 504333; also: potency is read from the fitted curve at half-maximal effect; % is scaled to controls: 0 for no effect and ±100 for the full control effect; nearly all actives have a fitted effect of over 60% in size
#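 In this displacement format the biotinylated H3(5-23) peptide acetylated at Lys14 serves as ligand at 50 nM, with BAZ2B at 50 nM in PBS pH 7.4 containing 0.01% Tween-20. Donor and acceptor beads are 10 ug/mL final.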
# HP1b chromo inh – HP1-beta chromodomain-methylated histone interaction inhibition. P83916. AlphaScreen HP1-beta / biotin-H3K9me3 peptide binding. Potency, µM (doses to about 114 µM), for inactives: at the highest dose activity change, negative = inhibition, usual class: inhibitors. 0.56% of 390,000 active. AID 540317; also: potency is read from the fitted curve at half-maximal effect; nearly all actives have a fitted effect of over 70% in size
# Target sequence (P83916 whole entry, looked up): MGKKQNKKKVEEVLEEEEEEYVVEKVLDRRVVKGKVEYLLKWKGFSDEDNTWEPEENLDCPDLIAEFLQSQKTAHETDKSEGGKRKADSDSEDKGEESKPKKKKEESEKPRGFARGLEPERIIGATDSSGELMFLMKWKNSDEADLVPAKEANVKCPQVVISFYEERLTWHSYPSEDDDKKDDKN
#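 Compound inhibition of the preformed complex between 50 nM HP1-beta and 50 nM biotinylated H3K9me3 peptide was read by AlphaScreen. Buffer was PBS pH 7.4 with 0.01% Tween-20. Incubations ran 30 min at room temperature, with 10 ug/mL donor/acceptor beads.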
# JMJD2A Tudor inh – JMJD2A Tudor domain (human) inhibition. AID 504339. 4.4% of 390,000 active. Potency, µM (top dose mostly 114 µM), for inactives: at the highest dose activity change, negative = inhibition, usual class: inhibitors. AlphaScreen JMJD2A-Tudor / H3K4me3 peptide binding; also: potency is read from the fitted curve at half-maximal effect; % is scaled to controls: 0 for no effect and ±100 for the full control effect; nearly all actives have a fitted effect of over 50% in size
# G9a inh – blocks human histone lysine methyltransferase G9a; Q96KQ7; G9a H3K9 monomethylation, AlphaScreen, 2 h; Potency, µM (highest dose often 102 µM), for inactives: at the top dose activity, negative = inhibition, actives largely listed as inhibitors; 8.8% of 350,000 active; AID 504332; also: potency is read from the fitted curve at half-maximal effect; % is scaled to controls: 0 for no effect and ±100 for the full control effect; nearly all actives have a fitted effect of over 75% in size
# Target sequence (Q96KQ7 913-1193 limits assumed): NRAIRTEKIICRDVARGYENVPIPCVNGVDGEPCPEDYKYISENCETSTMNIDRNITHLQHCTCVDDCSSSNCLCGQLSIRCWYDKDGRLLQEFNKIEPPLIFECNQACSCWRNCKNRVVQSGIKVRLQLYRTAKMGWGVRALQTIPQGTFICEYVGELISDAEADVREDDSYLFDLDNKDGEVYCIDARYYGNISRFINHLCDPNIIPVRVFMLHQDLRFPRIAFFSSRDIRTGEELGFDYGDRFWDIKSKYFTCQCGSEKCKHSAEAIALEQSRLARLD
#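 Readings reflect AlphaScreen signal from monomethyl-H3K9 antibody detection. HMT at 20 nM; substrate b-H3K9 500 nM; cofactor SAM 20 uM; 2 h RT reaction; compounds tested as titrations in qHTS with 15 min preincubation.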
# Numbers without * were called inactive; ? = inconclusive; . = no result shown; [ ] = remark or other dose. Most compounds without a hit are left out; they make up all but 10% or so of the library. Unless noted, calls follow the shape of the dose curve; as a rule, active = well fitted inhibition curve with a large enough effect; inconclusive = small, poorly fitted or top-dose-only effect; inactive = no such curve, though single readings can be large or run the other way.
SMILES,Six1-Eya2 blk,CtBP-E1A inh,BAZ2B inh,HP1b chromo inh,JMJD2A Tudor inh,G9a inh
CCOc1ccc(OCC(=O)c2c(O)c3ccccc3oc2=O)cc1,5.6,-10.2,50.1µM*,?,11.2µM*,3.16µM*
Cc1ccc(/C=C/C(=O)NCc2cccs2)o1,-8.8,1.1,?,?,?,12.6µM*
CCOc1cc(-c2nc(C)c(C(C)=O)n2O)ccc1OCC(=O)Nc1ccc(F)cc1,-4.8,4.9,-3.7%,24.7%,-12.9%,50.1µM*
C#CCn1cc(/C=N/NC(=O)COc2cccc3cccnc23)c2ccccc21,-5.9,2.4,?,12.7%,?,3.16µM*
C/C(=N\Nc1ccc(Cl)c(Cl)c1)c1ccc(-n2ccnc2)cc1,-16.3,-11.6,?,13.3%,-31.2%,11.2µM*
OCC1(CCCc2ccccc2)CCN(C2CCC2)CC1,1.2,-3.4,2.2%,7.2%,-15.6%,.
COc1ccc2c(c1OC)C(=O)N1c3ccccc3C(=O)N(Cc3ccco3)C21 (stereo not drawn),.,.,.,38.6%,-27.7%,.
O=C(Nc1nnc(-c2cccs2)o1)c1ccco1,-18.5,-8.8,35.5µM*,44.6%,44.7µM*,10µM*
COc1ccc([C@@H]2CC(=O)c3c(O)cc(O[C@@H]4O[C@H](CO[C@@H]5O[C@@H](C)[C@H](O)[C@@H](O)[C@H]5O)[C@@H](O)[C@H](O)[C@H]4O)cc3O2)cc1O,-8.5,4.7,50.1µM*,-14.1%,?,-27.2%[12.7 µM]
Cc1cc(NN)nc(NS(=O)(=O)c2ccccc2)n1,-7.6,-24.9,13.9%,8.5%,?,31.6µM*
COc1ccc(NC(=O)CCS(=O)(=O)c2cc3c4c(c2)CCN4C(=O)CC3)cc1OC,.,.,-7.0%,9.1%,-5.8%,-28.9%[59 µM]
COc1ccccc1Nc1nc(C)c(C(=O)Nc2ccccc2)s1,-1.9,1.9,-31.7%,9.5%,-31.2%,50.1µM*
C[C@H](NC(=O)c1ccc2c(c1)OCO2)c1nnc2ccccn12,3.5,.,-1.8%,8.9%[57 µM],-3.0%,.
Cc1cccc(OCC(=O)NNC(=O)Cn2c(=O)cnc3ccccc32)c1,0.7,-3.4,-4.5%,44.5%,-2.1%,-7.3%[2.33 µM]
O=C(N/N=C/c1sc(N2CCCCC2)nc1-c1cccs1)C1CC1,-0.9,2.0,13.0%,19.9%,?,25.1µM*
Cc1cc(C)cc(NC(=O)CSc2ccc(-c3ccco3)nn2)c1,-13.7,-15.1,?,-1.7%,-22.7%,25.1µM*
Cc1oc(C(C)(C)C)cc1C(=O)N1CCCC1C(=O)O (stereo not drawn),0.1,-3.3,-3.2%,7.1%,100µM*,-4.6%[59 µM]
CCOC(=O)[C@@H]1[C@H]2COc3cc(OC)ccc3[C@H]2N2C(=O)N(c3cccc(F)c3)C(=O)[C@]12C,2.9,-5.0,.,27.6%,-17.1%,.
CCN(c1ccccc1)S(=O)(=O)c1ccc(Cl)c(NC(=O)CSc2n[nH]c(N)n2)c1,6.1,-3.1,-5.2%,12.5%,-35.0%,?
CCN(CC)c1ccc(NS(=O)(=O)c2ccc3c(c2)oc(=O)n3C)c(C)c1,-16.7,?,-16.1%,?,?,39.8µM*
CCNc1c(NS(=O)(=O)c2ccc(Cl)s2)c(=O)oc2ccccc12,-0.3,-0.6,3.4%,-19.5%,-14.1%,5.5%
O=C(COc1ccccc1)Nc1ccccc1Cl,7.8,.,12.4%,84.9%,22.2%,3.0%[59 µM]
CCOc1cc(-c2ccc(OC(=O)c3ccccc3)c(OC)c2)cc(=O)c2c(C)oc(C)c12,.,.,?,22.6%,?,?
O=C(c1cccs1)N1CCN(Cc2cccc([N+](=O)[O-])c2)CC1,-0.3,4.9,28.2µM*,?,20µM*,11.2µM*
CCN(CC)S(=O)(=O)c1ccc2oc(C(=O)N(C)Cc3ccccc3)c(C)c2c1,.,.,10.8%,43.7%,14.7%,22.3%[59 µM]
SMILES,Six1-Eya2 blk,CtBP-E1A inh,BAZ2B inh,HP1b chromo inh,JMJD2A Tudor inh,G9a inh
COCCCNC(=O)c1ccc(Cn2c(=O)c3cccn3c3cccnc32)cc1,.,.,0.9%,30.3%,12.5%,1.3%[59 µM]
Cc1ccc(NS(=O)(=O)c2ccc(NC(=O)N3CCCC3)cc2)cc1C,.,.,4.0%,26.1%[57 µM],-10.6%,0.0%[59 µM]
O=c1c2c([nH]c3ccccc13)C(=C1CCCC1)CC2,-8.9,-9.3,?,24.3%,-22.9%,35.5µM*
CC(=O)Oc1ccc(N(C(C)=O)S(=O)(=O)c2ccc(C)cc2C)c2ccccc12,-11.9,1.6,-0.5%,?,-12.0%,15.1%[59 µM]
COC(=O)c1ccc(Nc2nc(C)nc3c2nnn3Cc2ccccc2)cc1,0.1,2.1,-5.1%,31.1%,-15.1%,8.3%
Cc1cc[n+](-c2nc([O-])sc2/C=N/Nc2ccc([N+](=O)[O-])cc2)cc1,-5.8,-4.1,?,-20.7%,-32.6%,44.7µM*
COc1ccc(/C=N\NC(=O)c2cc(O)c(O)c(O)c2)cc1CN1CCN(c2ccc(F)cc2)CC1,?,?,35.5µM*,?,56.2µM*,7.08µM*
COc1ccc2nc(-c3ccccn3)[nH]c2c1,-23.7,-20.9,?,45.3%,-13.4%,35.5µM*
Cc1sc2nc(CN3CCCC3)nc(N3CCN(S(=O)(=O)c4cccc(F)c4)CC3)c2c1C,1.8,-4.2,-3.7%,32.4%,-17.3%,?
Cc1ccc(NC(=S)Nn2cnnc2)c(C)c1,.,.,?,.,.,10µM*
Cc1ccc(NC(=S)NCCc2ccccc2)c(C)c1,0.4,-8.7,-36.7%,?,-14.1%,3.9%[59 µM]
CCOc1ccc(NC(=O)c2oc3ccccc3c2NC(=O)Cc2ccc(F)cc2)cc1,.,.,-10.0%,15.8%,-17.5%,7.3%[59 µM]
Cc1c(Nc2cc(Cl)c3nonc3c2[N+](=O)[O-])c(=O)n(-c2ccccc2)n1C,-88.5*,.,-20.5%,-23.5%,-9.0%[11.4 µM],7.08µM*
CCOc1ccc2nc(Cl)c(C3CC(c4ccc(C)cc4)=NN3C(=O)CCCC(=O)O)cc2c1 (stereo not drawn),.,.,-1.7%,-7.0%,?,-1.6%[59 µM]
Cn1cccc1Cc1nnc(SCC(=O)NCc2ccccc2)n1-c1ccc(F)cc1,-7.3,-7.3,?,16.9%,-33.8%,50.1µM*
CCCN1C(C(=O)c2ccccc2)=C(OC(=O)C(C)(C)C)c2ccccc2S1(=O)=O,.,.,-24.4%,47.3%,-21.5%,-7.0%[59 µM]
CN(C)c1ccc(Cl)cc1N,0.0,-4.8,?,36.1%,-4.9%,25.1µM*
Cc1nn(C)c2c1c(C(F)(F)F)cc(=O)n2CC(=O)Nc1ccc(F)cc1F,.,.,-1.7%,-11.0%,-4.7%,24.2%[59 µM]
CC(=O)NC1CC(=O)N(c2ccc3c(c2)OCCO3)C1 (stereo not drawn),.,.,-14.3%,25.1%,-5.2%,-5.8%[59 µM]

# Screening results: PubChem BioAssay, National Center for Advancing Translational Sciences (NCATS)
